# PfG6PD inh: PfG6PD (Plasmodium falciparum) enzyme inhibition; 350,000 tested, 0.78% active; PfGluPho enzyme, NADPH resazurin-diaphorase fluorescence; inhibition, % at 20 µM;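 active = inhibition reaching at least a set limit at 20 µM in the primary screen, cut at about 59% in these data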;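 note: 0% = DMSO wells with substrate and 100% = DMSO wells lacking glucose-6-phosphate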
# UHRF1 binding: blocks human UHRF1 binding to methylated DNA; Q96T88; UHRF1 binding to methylated oligo, TR-FRET; inhibition, % at 4.4 µM; 370,000 tested, 0.75% active; AID 687016; in the data active = inhibition above about 21%;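 note: UHRF1 SRA domain binding a hemimethylated CpG hairpin DNA probe; 0% = median of test compound wells and 100% = reference inhibitor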
# MBD2 inh: blocks human MBD2 binding to methylated DNA; Q9UBB5; TR-FRET, MBD2 binding to methylated oligonucleotide; inhibition, % at 4.4 µM; 370,000 tested, 0.31% active; in the data active = inhibition above about 13%
# Target sequence (Q9UBB5 whole entry, looked up): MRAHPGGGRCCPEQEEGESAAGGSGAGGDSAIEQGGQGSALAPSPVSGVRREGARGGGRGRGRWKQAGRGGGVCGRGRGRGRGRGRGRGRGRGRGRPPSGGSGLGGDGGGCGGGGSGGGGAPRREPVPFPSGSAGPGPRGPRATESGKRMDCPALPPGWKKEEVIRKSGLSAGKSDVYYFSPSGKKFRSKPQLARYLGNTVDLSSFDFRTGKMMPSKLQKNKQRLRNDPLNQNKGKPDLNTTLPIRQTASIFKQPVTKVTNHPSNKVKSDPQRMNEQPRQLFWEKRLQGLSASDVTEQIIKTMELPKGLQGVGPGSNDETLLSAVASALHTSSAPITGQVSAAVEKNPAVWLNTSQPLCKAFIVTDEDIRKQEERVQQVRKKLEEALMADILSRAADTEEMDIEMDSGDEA
# PfM18AAP inh: blocks P. falciparum M18 aspartyl aminopeptidase. 290,000 tested, 1.2% active. recombinant PfM18AAP, H-Glu-NHMec fluorogenic cleavage. inhibition, % at 7.35 µM. AID 1822;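 active = inhibition above the campaign mean inhibition over all tested compounds plus 3 SD, cut at about 28% in these data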;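 note: 0% = plate median of test compound wells and 100% = 2 mM ZnCl2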
# PRMT1 FP inh: inhibitors of human PRMT1 | inhibition, % at 2.79 µM | 370,000 tested, 1.3% active | recombinant PRMT1, activity-based probe fluorescence polarization;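 active = inhibition above about 21% made by adding two undisclosed values, limit read from the data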
# * hit, by the source's call; / = no result given. The list is not random: actives were taken first. Their share in the collection is about 3.3%.
SMILES,PfG6PD inh,UHRF1 binding,MBD2 inh,PfM18AAP inh,PRMT1 FP inh
COC(=O)c1ccc2nc(-c3ccccc3)c(Cc3cccc(F)c3)n2c1,/,9,-1,/,0
COc1ccc2[nH]c3c4c(ccc3c2c1)C(=O)C=CC4=O,90*,-14,-9,-7,20
O=C1CCCC(O)=C1N=Nc1cccc(C(=O)O)c1,3,21*,1,11,2
CC1(C)N([O-])c2cc([N+](=O)[O-])ccc2[N+]1=O,70*,7,-10,10,12
Cc1c(C(=O)N2CCCCC2)c(S(=O)(=O)N2c3ccccc3CC2C)c(C)n1C (stereo not drawn),-2,23*,2,0,1
O=c1ncn(C2CCCCC2)c(=O)[nH]1,-6,-2,-1,/,-2
Cc1ccc(C)c(C(C)NC(=O)c2ccccc2Br)c1 (stereo not drawn),-22,22*,0,2,4
Cc1ccc2nc3c(c(C(=O)O)c2c1)CCC3,9,21*,-3,4,6
O=c1[nH][nH]c(-c2ccccc2O)c1C(C[N+](=O)[O-])c1cccc(Cl)c1 (stereo not drawn),1,-1,0,30*,1
COCCn1c(C)cc(/C=C2\NC(=S)N(C)C2=O)c1C,11,-9,-13,11,22*
O=C1CNC(=S)N1CCc1ccc(O)c(O)c1,14,0,2,69*,5
CC(C)(C)c1ccc(OCCCN2CCC(C(O)(c3ccccc3)c3ccccc3)CC2)cc1,/,0,2,/,2
CN(CC(=O)N1CCN(c2ccccc2)CC1)S(=O)(=O)c1cnc[nH]1,0,29*,-2,6,1
COC(=O)C1CN(C2CCCC2)CCS(=O)(=O)N1Cc1ccc(C)cc1 (stereo not drawn),/,-2,-1,/,1
CC[n+]1c(S(=O)(=O)[O-])ccc2ccc(C)cc21,-6,2,5,1,5
C=CCN(CC#Cc1ccccc1)Cc1ccc(OC)cc1OC,/,-2,0,/,-4
O=C1CC(N(O)c2ccccc2)C(=O)N1c1ccc(Cl)c(Cl)c1 (stereo not drawn),-12,-7,-5,12,12
CCOC(=O)C1CCCN(C(=O)Nc2c(-c3ccccc3)noc2C)C1 (stereo not drawn),-6,32*,4,-11,-4
O=C(OC12CCCN(C1)/C(=C/c1ccccc1)C2)c1ccc(Cl)cc1 (stereo not drawn),/,-4,-3,/,-5
O=C(CCC(=O)Nc1ccc(F)cc1)N/N=C/c1ccc(O)cc1,-6,1,0,0,5
O=C(C[C@@H]1C[C@@H]2c3cc(NS(=O)(=O)c4ccc(F)cc4)ccc3O[C@@H]2[C@H](CO)O1)NCc1ccc(Oc2ccccc2)cc1,/,23*,10,/,7
NNC(=O)c1sc2nc(N3CCOCC3)c3c(c2c1N)CCCC3,8,-2,0,-2,-2
CC(C)(C)c1ccc(OCC(=O)Nc2ccc(C(=O)Nc3ccccc3C(=O)O)cc2)cc1,-31,-2,-2,-3,-5
COc1ccc(-c2cc(C(=O)NN=Cc3cccn3C)[nH]n2)cc1,/,-5,0,/,8
CCn1cc(SCC(=O)N2CCc3ccccc32)c2ccccc21,58,-1,1,4,5
SMILES,PfG6PD inh,UHRF1 binding,MBD2 inh,PfM18AAP inh,PRMT1 FP inh
CC[C@@H](C)[C@H](NC(=O)OC(C)(C)C)c1nnc(S(=O)(=O)Cc2cc(C)ccc2C)o1,8,0,3,-152,20
C[C@H](O)[C@@H]1CN2CCc3ccc(-c4ccc5c(c4)OCO5)cc3[C@@H]2C[C@@H]1N(C)CC1CCCCC1,/,-1,-5,/,1
Cc1cc(C)cc(CC(=O)N2CCC2(C)C(=O)NS(=O)(=O)c2cccc(F)c2)c1 (stereo not drawn),/,21*,-1,/,-3
Cc1ccc2oc(=O)c3cc(C(=O)N4CCN(C)CC4)sc3c2c1,-8,-9,4,-1,5
CCCCN(C(=O)CCC(=O)O)C1CC(=O)N(c2ccc(OCCC)cc2)C1=O (stereo not drawn),-7,5,4,0,2
CCc1nc(Sc2nnnn2-c2ccccc2)c2c3c(sc2n1)CCCC3,-2,42*,2,-4,2
Cc1cccc(OCC(=O)N(Cc2nnc(-c3ccccc3Cl)o2)C2CC2)c1,-4,68*,-2,/,5
COc1ccc(CNC(=O)C2CCN(c3nnc(N4CCCC4=O)s3)CC2)cc1,6,22*,3,1,-4
CC1CC(C)CN(C(=O)c2cc3cc(Br)cc(Br)c3o2)C1 (stereo not drawn),20,47*,3,3,1
CCc1nnc(NC(=O)CSc2nc3[nH]ncc3c(=O)[nH]2)s1,-10,0,-4,31*,-2
COc1ccc2[nH]c(=O)c(CNc3ccccc3OC)cc2c1,69*,-2,-7,9,1
CC(=O)Nc1ccc(C(=O)OCC(=O)N(c2ccccc2)C2CCCCC2)cc1,-2,2,0,/,3
CC(C)CNC(=S)N1CCC(NC(=O)c2ccco2)CC1,15,23*,2,-2,2
O=c1oc2c3c4c(cc2s1)CCCN4CCC3,58,-7,-4,13,75*
Cc1ccc(S(=O)(=O)N2CCCCC2)cc1NC(=O)CCc1nc2ccccc2c(=O)[nH]1,7,-4,-3,/,22*
O=C(O)c1sccc1Oc1ccc(NS(=O)(=O)c2cccc(F)c2)cc1,-15,31*,11,-4,4
NNc1nc2c(-c3ccc(F)cc3)nnn2c2ccccc12,12,-3,-9,30*,0
Cn1nc([N+](=O)[O-])nc1N1CCN(c2ccc(F)cc2)CC1,25,-1,-1,28*,-3
COC(=O)c1ccc2c(c1)NC(=O)c1ccccc1S2,-18,0,6,4,2
O=C(C[n+]1ccc(/C=N/O)cc1)NC(=O)Nc1ccccc1,-4,-2,5,/,2
Cc1ccc(S(=O)(=O)N2CCCCC2)cc1NC(=O)c1ccco1,0,1,-1,/,0
O=C(O)c1ccc2c(c1)C(=O)/C(=C/c1ccccc1)C2=O,23,16,-10,10,25*
c1ccc(Nc2nc(CSc3ncn[nH]3)cs2)cc1,23,-3,-5,60*,-2
O=C(c1ccco1)N1CCN(C(c2cccs2)c2nnnn2C2CCCCC2)CC1 (stereo not drawn),-14,86*,4,11,-2
O=C(CCN1CCOCC1)c1ccc2c(c1)OCCO2,32,0,-7,-15,24*
Cc1nnc(N/N=C/c2c[nH]c3ccccc23)[nH]c1=O,6,-2,-7,29*,-7
CCOc1nc(C)cc(C)c1S(=O)(=O)c1ccc(Cl)cc1,42,25*,7,1,1
COc1ccc(-c2cc(-c3n[nH]c(=S)n3-c3cccc4ccccc34)[nH]n2)cc1,23,-2,1,-2,20

# Source: PubChem (several laboratories)
